# Several values for one entry are separate records, joined by “and”; a condition that tells them apart may be missing. Equal values may be shown once. Results filed as inconclusive are left out. More than one record can exist for a structure, and the calls need not agree. Activity calls are given as the source filed them. The calls were made as follows: active = hit-call score of the fitted dose curve at least 0.9, where 1 is the maximum; inconclusive = response in the unintended direction; inactive = score below 0.9.
# Columns and labels:
# [1] = target: human Purinergic Receptor P2Y, P2RY1 (gene 5028) (UniProt P47900); test: NVS_GPCR_hPY2: NovaScreen (NVS) G Protein-Coupled Receptor Assay for human Purinergic Receptor P2Y (AID 2283281)
# human Purinergic Receptor P2Y, P2RY1 (gene 5028), sequence (P47900 whole entry, looked up): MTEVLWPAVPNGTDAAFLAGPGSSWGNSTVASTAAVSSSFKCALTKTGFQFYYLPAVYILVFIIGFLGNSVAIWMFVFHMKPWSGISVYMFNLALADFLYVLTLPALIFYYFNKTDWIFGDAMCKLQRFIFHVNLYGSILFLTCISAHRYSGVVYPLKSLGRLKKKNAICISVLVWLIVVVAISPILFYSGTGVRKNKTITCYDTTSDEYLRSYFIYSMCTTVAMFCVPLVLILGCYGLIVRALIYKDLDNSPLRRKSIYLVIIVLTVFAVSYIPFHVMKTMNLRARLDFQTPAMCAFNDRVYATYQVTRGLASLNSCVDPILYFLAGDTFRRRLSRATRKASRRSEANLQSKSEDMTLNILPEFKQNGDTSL
# How it was run: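 Cell-free radioligand binding using U937-derived protein, 1 h after dosing, filter-based scintillation counting. Screened in duplicate at 25 uM; actives rerun as concentration-response up to 50 uM; loss of signal versus DMSO.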
# [2] = target: human Vasopressin 1A Receptor (V1A), AVPR1A (gene 552) (UniProt P37288); test: NVS_GPCR_hV1A: NovaScreen (NVS) G Protein-Coupled Receptor Assay for human Vasopressin 1A Receptor (V1A) (AID 2283284)
# human Vasopressin 1A Receptor (V1A), AVPR1A (gene 552), sequence (P37288 whole entry, looked up): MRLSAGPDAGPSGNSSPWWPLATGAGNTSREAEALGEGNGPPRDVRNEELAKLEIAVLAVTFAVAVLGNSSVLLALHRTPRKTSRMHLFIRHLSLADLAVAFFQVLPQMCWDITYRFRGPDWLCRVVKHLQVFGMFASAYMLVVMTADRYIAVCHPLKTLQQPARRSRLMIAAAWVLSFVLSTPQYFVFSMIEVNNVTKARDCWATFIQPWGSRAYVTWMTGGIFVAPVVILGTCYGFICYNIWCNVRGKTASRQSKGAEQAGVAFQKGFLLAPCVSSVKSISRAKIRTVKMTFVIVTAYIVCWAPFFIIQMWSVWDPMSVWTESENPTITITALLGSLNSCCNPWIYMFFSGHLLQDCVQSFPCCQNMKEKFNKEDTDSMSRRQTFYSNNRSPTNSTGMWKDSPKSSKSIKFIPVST
# How it was run: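 Cell-free radioligand displacement on human platelet preparations, 1.5 h incubation, filter-based scintillation counting. Chemicals first tested in duplicate at 25 uM; actives then run in concentration-response up to 50 uM, loss of signal fitted against DMSO.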
# [3] = target: human Opioid Receptor Delta 1 (Opiate D1), OPRD1 (gene 4985) (UniProt P41143); test: NVS_GPCR_hOpiate_D1: NovaScreen (NVS) G Protein-Coupled Receptor Assay for human Opioid Receptor Delta 1 (Opiate D1) (AID 2283280)
# human Opioid Receptor Delta 1 (Opiate D1), OPRD1 (gene 4985), sequence (P41143 whole entry, looked up): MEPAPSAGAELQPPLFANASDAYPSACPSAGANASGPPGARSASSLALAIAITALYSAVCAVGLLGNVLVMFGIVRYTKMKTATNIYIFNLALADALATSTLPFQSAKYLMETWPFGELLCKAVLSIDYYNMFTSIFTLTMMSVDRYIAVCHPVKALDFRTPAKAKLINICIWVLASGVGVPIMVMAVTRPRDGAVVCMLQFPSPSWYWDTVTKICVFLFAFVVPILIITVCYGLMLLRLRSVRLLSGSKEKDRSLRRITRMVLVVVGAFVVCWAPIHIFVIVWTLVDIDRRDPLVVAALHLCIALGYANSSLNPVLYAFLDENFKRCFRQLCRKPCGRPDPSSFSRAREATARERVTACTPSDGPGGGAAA
# How it was run: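 Radioligand displacement on membranes from CHO cells expressing the receptor, read by filter scintillation counting 1 h after dosing. Duplicate single-point screen at 25 uM, then concentration series for actives; loss of signal versus DMSO.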
# [4] = target: human Thromboxane A2 Receptor (TXA2), TBXA2R (gene 6915) (UniProt P21731); test: NVS_GPCR_hTXA2: NovaScreen (NVS) G Protein-Coupled Receptor Assay for human Thromboxane A2 Receptor (TXA2) (AID 2283282);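 also: actives reduce bound radioligand signal relative to DMSO baseline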
# human Thromboxane A2 Receptor (TXA2), TBXA2R (gene 6915), sequence (P21731 whole entry, looked up): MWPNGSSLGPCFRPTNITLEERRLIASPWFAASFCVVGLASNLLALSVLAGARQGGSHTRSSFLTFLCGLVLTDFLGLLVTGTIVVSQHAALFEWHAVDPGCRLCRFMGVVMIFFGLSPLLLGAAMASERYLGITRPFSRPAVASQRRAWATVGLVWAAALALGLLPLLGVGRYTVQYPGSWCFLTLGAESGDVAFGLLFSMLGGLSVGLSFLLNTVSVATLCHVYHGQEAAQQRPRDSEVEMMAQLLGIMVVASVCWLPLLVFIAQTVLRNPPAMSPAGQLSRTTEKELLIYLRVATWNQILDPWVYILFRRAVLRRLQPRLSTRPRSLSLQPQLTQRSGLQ
# How it was run: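 Filter scintillation counting of bound radioligand, human platelet protein, 1 h exposure. Single-concentration duplicates (25 uM) first, concentration-response follow-up for actives. Binding loss scored against DMSO baseline.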
# [5] = tested on: 5-hydroxytryptamine receptor 2C (pig); test: NVS_GPCR_p5HT2C: NovaScreen (NVS) G Protein-Coupled Receptor Assay for pig Serotonin, 5-Hydroxytryptamine Receptor 2C (5HT2C) (AID 2283288)
# How it was run: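 Pig choroid plexus membranes; radioligand competitive binding, filter-based scintillation counting, read 1 h after dosing. Primary screen in duplicate at 25 uM; actives then run as concentration series; loss of signal versus DMSO baseline.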
# [6] = target: human Orphanin, Opioid Related Nociceptin Receptor 1 (ORL1), OPRL1 (gene 4987) (UniProt P41146); test: NVS_GPCR_hORL1: NovaScreen (NVS) G Protein-Coupled Receptor Assay for human Orphanin, Opioid Related Nociceptin Receptor 1 (ORL1) (AID 2283283)
# human Orphanin, Opioid Related Nociceptin Receptor 1 (ORL1), OPRL1 (gene 4987), sequence (P41146 whole entry, looked up): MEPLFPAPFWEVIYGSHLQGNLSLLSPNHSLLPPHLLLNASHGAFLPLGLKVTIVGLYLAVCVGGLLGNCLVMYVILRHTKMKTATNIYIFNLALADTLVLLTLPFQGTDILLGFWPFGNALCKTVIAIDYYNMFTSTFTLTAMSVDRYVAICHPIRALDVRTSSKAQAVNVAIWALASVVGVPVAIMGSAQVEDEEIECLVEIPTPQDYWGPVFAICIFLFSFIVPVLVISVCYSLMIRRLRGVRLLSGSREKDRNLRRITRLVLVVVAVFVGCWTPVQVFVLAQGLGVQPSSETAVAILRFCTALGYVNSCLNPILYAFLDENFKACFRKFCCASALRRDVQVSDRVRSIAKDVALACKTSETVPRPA
# How it was run: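 Filter-based radioligand displacement with receptor extracted from HEK293 cells, read 1 hour after dosing by scintillation counting. Duplicate single-point screen at 25 uM; qualifying chemicals then run in concentration-response to 50 uM, analysed relative to DMSO.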
# [7] = tested on: rabbit Platelet Activating Factor Receptor (PAF), gene 100354046; test: NVS_GPCR_rabPAF: NovaScreen (NVS) G Protein-Coupled Receptor Assay for rabbit Platelet Activating Factor Receptor (PAF) (AID 2283287)
# Experimental: NVS_GPCR_rabPAF is a biochemical, single-readout assay that uses extracted gene-proteins from Rabbit platelets in a tissue-based cell-free assay. Measurements were taken 1 hour after chemical dosing in a 48-well plate.NVS_GPCR_rabPAF is one of one assay component(s) measured or calculated from the NVS_GPCR_rabPAF assay. It is designed to make measurements of radioligand binding, a form of binding reporter, as detected with scintillation counting signals by Filter-based radiodetection technology.Data from the assay component NVS_GPCR_rabPAF was analyzed into 1 assay endpoint. This assay endpoint, NVS_GPCR_rabPAF, was analyzed in the positive analysis fitting direction relative to DMSO as the negative control and baseline of activity. Using a type of binding reporter, loss-of-signal activity can be used to understand changes in the binding as they relate to the gene PTAFR. Furthermore, this assay endpoint can be referred to as a primary readout, because the performed assay has only produced 1 assay endpoint. To generalize the intended target to other relatable targets, this assay endpoint is annotated to the gpcr intended target family, where the subfamily is rhodopsin-like receptor.
# Binding assays used specific radioligands (tritiated, iodinated) with non-radioactive competitive displacement ligands in agonist or antagonist protocols (as indicated) and various reference compounds and inhibitors to titrate specific binding to receptors and transporters. Most enzyme assays (CYPs, kinases, phosphatases, proteases, HDACs) used recombinant protein and specific substrates (fluorescence mostly, some colorimetric and radioactive) and inhibitors, followed by a biochemical separation of substrate and product. All assays for the biochemical HTS were initially run in duplicate at a single concentration (10 uM for CYP450 assays and 25 uM for all others). […] Each assay was run with positive and negative controls, and concurrent controls on every plate. The follow-up (secondary) screen tested active chemical-pairs in concentration series, as well as a few additional assays not tested in the primary screen, some selected negative inactives, and several cases re-run in the concentration series for confirmatory purposes.
# [8] = target: human Neurotensin Receptor (NTS), NTSR1 (gene 4923) (UniProt P30989); test: NVS_GPCR_hNTS: NovaScreen (NVS) G Protein-Coupled Receptor Assay for human Neurotensin Receptor (NTS) (AID 2283279)
# human Neurotensin Receptor (NTS), NTSR1 (gene 4923), sequence (P30989 whole entry, looked up): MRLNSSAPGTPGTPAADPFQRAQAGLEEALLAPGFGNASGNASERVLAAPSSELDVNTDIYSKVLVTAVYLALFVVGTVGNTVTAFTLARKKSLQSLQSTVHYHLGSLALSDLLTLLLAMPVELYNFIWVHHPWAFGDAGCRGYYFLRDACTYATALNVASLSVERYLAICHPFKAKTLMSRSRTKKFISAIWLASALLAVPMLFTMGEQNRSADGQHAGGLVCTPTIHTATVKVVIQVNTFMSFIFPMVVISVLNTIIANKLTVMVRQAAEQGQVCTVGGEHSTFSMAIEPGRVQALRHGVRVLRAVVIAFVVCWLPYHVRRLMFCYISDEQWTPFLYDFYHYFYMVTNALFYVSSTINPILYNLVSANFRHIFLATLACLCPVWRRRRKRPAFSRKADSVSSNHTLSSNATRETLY
# How it was run: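 Radioligand displacement on human NTSR1 protein from CHO cells, cell-free, 1 h, filter-based scintillation counting. Primary screen at 25 uM in duplicate; hits rerun in concentration-response up to 50 uM.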
# [9] = target: rat Serotonin, 5-Hydroxytryptamine Receptor 1 (5HT1), Non-Selective Binding, Htr1a (gene 24473) (UniProt P19327); test: NVS_GPCR_r5HT1_NonSelective: NovaScreen (NVS) G Protein-Coupled Receptor Assay for rat Serotonin, 5-Hydroxytryptamine Receptor 1 (5HT1), Non-Selective Binding (AID 2283286)
# rat Serotonin, 5-Hydroxytryptamine Receptor 1 (5HT1), Non-Selective Binding, Htr1a (gene 24473), sequence (P19327 whole entry, looked up): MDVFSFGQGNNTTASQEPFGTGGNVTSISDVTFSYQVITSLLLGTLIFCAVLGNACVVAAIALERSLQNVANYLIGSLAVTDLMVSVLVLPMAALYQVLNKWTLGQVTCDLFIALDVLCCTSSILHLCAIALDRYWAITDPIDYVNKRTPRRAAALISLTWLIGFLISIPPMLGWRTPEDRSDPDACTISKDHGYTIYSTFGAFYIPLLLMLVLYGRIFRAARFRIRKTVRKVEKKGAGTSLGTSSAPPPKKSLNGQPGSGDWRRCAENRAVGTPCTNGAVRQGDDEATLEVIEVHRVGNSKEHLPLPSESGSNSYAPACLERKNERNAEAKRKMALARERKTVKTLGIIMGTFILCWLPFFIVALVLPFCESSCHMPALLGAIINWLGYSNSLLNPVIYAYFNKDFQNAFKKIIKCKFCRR
# How it was run: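 Rat cortical membranes, radioligand displacement, 1 h incubation, read by filter scintillation. Primary screen in duplicate at 25 uM. Hits (e.g. ≥30% inhibition) went to concentration-response up to 50 uM, fitted as loss of binding versus DMSO.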
# [10] = target: rat Adrenergic, Alpha 1, Non-selective Receptor (Adra1), Adra1a (gene 29412) (UniProt P43140); test: NVS_GPCR_rAdra1_NonSelective: NovaScreen (NVS) G Protein-Coupled Receptor Assay for rat Adrenergic, Alpha 1, Non-selective Receptor (Adra1) (AID 2283289)
# rat Adrenergic, Alpha 1, Non-selective Receptor (Adra1), Adra1a (gene 29412), sequence (P43140 whole entry, looked up): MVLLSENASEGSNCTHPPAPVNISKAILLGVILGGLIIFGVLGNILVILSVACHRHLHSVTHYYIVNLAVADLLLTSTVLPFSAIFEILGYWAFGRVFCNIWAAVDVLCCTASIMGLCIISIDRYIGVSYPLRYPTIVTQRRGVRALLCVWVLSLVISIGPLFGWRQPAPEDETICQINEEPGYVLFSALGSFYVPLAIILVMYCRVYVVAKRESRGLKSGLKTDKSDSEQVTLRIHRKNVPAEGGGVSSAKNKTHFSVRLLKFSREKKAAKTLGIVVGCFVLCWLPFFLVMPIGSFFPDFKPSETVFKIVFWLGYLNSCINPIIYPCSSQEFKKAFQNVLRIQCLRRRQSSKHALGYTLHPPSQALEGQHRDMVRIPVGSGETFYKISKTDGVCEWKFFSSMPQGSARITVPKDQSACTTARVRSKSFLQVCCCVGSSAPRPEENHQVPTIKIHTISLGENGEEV
# How it was run: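 Rat forebrain membranes; radioligand displacement read by filter-based scintillation counting 1 h after dosing. Primary screen in duplicate at 25 uM; hits (e.g. ≥30% inhibition) rerun as concentration–response to 50 uM max. Fitted versus DMSO.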
smiles,measurement,setting,value
O=C(O)c1ccccc1,outcome,[1],inactive
same,outcome,[2],inactive
CC(C)(c1ccc(O)cc1)c1ccc(O)cc1,AC50,[3],11.2 µM (active)
same,AC50,[4],10.3 µM (active) and 5.04 µM (active)
same,outcome,[4],inactive
same,AC50,[5],18.6 µM (active) and 19 µM (active)
CN(C)C(=O)Nc1ccc(Cl)c(Cl)c1,AC50,[4],9.69 µM (active)
C[C@]12C[C@H](O)[C@H]3[C@@H](CCC4=CC(=O)CC[C@@]43C)[C@@H]1CC[C@@H]2C(=O)CO,AC50,[6],39 µM (active)
CCC(O)=C1C(=O)CC(C(=O)O)CC1=O (stereo not drawn),outcome,[7],inactive
S=C([S-])NCCNC(=S)[S-].[Mn+2],outcome,[8],inactive
same,outcome,[2],inactive
same,outcome,[7],inactive
S=C(S)NCCNC(=S)S.[Mn+2].[S-]C([S-])=NCCN=C([S-])[S-].[Zn+2],outcome,[3],inactive
same,outcome,[2],inactive
same,outcome,[9],inactive
same,outcome,[7],inactive
COC(=O)c1ccccc1C(=O)O,outcome,[8],inactive
COC(=O)c1cccc(C)c1S(=O)(=O)NC(=O)Nc1nc(OCC(F)(F)F)nc(N(C)C)n1,AC50,[2],1.32 µM (active)
O=C(c1ccc(O)cc1O)c1ccc(O)cc1O,AC50,[3],18.5 µM (active)
same,AC50,[5],17.4 µM (active)
Oc1ccc(C(c2ccc(O)cc2)C(Cl)(Cl)Cl)cc1,AC50,[3],5.12 µM (active)
same,outcome,[10],inactive
COC(=O)c1ccc(CNS(C)(=O)=O)cc1S(=O)(=O)NC(=O)Nc1nc(OC)cc(OC)n1,outcome,[8],inactive
same,outcome,[10],inactive
COC(=O)CSc1cc(N=c2sc(=O)n3n2CCCC3)c(F)cc1Cl,outcome,[9],inactive
same,outcome,[10],inactive
c1ccc2[nH]c(-c3cscn3)nc2c1,outcome,[8],inactive
CC(=O)S[C@@H]1CC2=CC(=O)CC[C@]2(C)[C@H]2CC[C@@]3(C)[C@@H](CC[C@@]34CCC(=O)O4)[C@H]12,AC50,[3],4.42 µM (active)
C=CCOC(Cn1ccnc1)c1ccc(Cl)cc1Cl (stereo not drawn),AC50,[3],4.96 µM (active)
CC(C)(C)[C@@H](O)[C@@H](Cc1ccc(Cl)cc1)n1cncn1,outcome,[7],inactive
COC(=O)c1c(Cl)nn(C)c1S(=O)(=O)NC(=O)Nc1nc(OC)cc(OC)n1,outcome,[7],inactive
CC(C)CCCCCCc1ccc(O)cc1,outcome,[3],inactive
CCCN(CCC)c1c([N+](=O)[O-])cc(C(F)(F)F)c(N)c1[N+](=O)[O-],outcome,[8],inactive
